Laboratory results from PubChem BioAssay (NCI).
About 79,000 compounds went through this panel and 15% of them were active in at least one assay; those are over-represented in the sample as a whole. A number with no mark means an inactive call. Activity calls are given as the source filed them. Cut-off read from the data, not from the text of the source: active = growth inhibition above about 70%; inactive = the rest.

Test: NCI Yeast Anticancer Drug Screen. Data for the bub3 strain (AID 167)
Conditions: S. cerevisiae bub3 mutant strain, at 50.0 µM, hits give high values
Summary of the method: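 Steps: expose the mutant yeast strain to compound; grow alongside vehicle-treated cultures; measure growth; express inhibition against the vehicle cultures.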

Structure (SMILES) | growth inhibition
CN(C)CCC(=O)Cc1ccccc1 | -26.1%
O=S(=O)(O)c1cccc2cccc(Nc3ccccc3)c12 | -14.8%
O=C(CC1Sc2ccccc2NC1=O)Nc1cc(Cl)ccc1Cl (stereo not given) | 8.7%
Nc1ccc(N=Nc2ccncc2)c2ccccc12 | 28%
Cc1ccc2occ(/C=N/NC(N)=S)c(=O)c2c1 | 1.2%
CC1=CC(C)S(=O)(=O)C1 (stereo not given) | -57.8%
O=S(=O)(O)c1ccc2c(N=Nc3cccc4ccccc34)c(O)c(S(=O)(=O)O)cc2c1 | -17.8%
C/C(C#N)=C1/Nc2ccccc2NC1=O | 15.1%
OC(CCN1CCC2CCC(C2)C1)(c1ccccc1)c1ccc(Cl)cc1 (stereo not given) | 4.4%
c1ccc2c(c1)CCc1cc3cc4c(nc3nc1-2)-c1ccccc1CC4 | -1.75%
COc1ccc(C2C(=O)C(Cl)N2Nc2nc(C)cc(=O)[nH]2)cc1OC (stereo not given) | -27.9%
O=C(OC(c1ccccc1)c1ccccc1)c1ccccc1C(=O)c1ccccc1 | -3.25%
NCS(=O)(=O)O | -24.2%
COc1ccc2nc(NCCNCCO)cc(NCCNCCO)c2c1 | -0.75%
COc1cc(C(c2c(O)c3ccccc3oc2=O)N2CCCC2)cc(OC)c1OC (stereo not given) | -0.3%
CCCCCCCCCCCCOc1ccc2ccccc2c1 | -6.45%
CSC12CC3C(=O)C=C[C@@H](O)[C@@H]3N1C(=O)C1(SC)CC3C(=O)C=C[C@@H](O)[C@@H]3N1C2=O (stereo not given in full) | 72.8% (active)
CC(=O)/C=C/N(C)c1ccc(O)cc1 | 5.55%
CCNC(=O)c1cc2ccccc2cc1O | -15.7%
Cc1ccc(S(=O)(=O)OCC2CCC(COS(=O)(=O)c3ccc(C)cc3)O2)cc1 (stereo not given) | -0.35%

Structure (SMILES) | growth inhibition
O=C1CC(CC(=O)c2ccc(Br)cc2)C(=O)/C1=C(/O)c1ccc(Br)cc1 (stereo not given) | 22.9%
OC1(Cl)c2cccc3cccc(c23)C1(O)Cl (stereo not given) | 0.25%
O=C(NC1C2CC3CC(C2)CC1C3)c1cc(/C=C/c2ccccc2)[nH]c(=S)n1 (stereo not given) | -2.25%
Nc1nc2c(c(=O)[nH]1)CN(c1ccc(S(N)(=O)=O)cc1)CN2 | -26.4%
COc1cc(OC)cc(C(=O)NN)c1 | 0.5%
COc1ccc(C2=C(c3ccccc3)C(C)(C)Oc3ccc4ccccc4c32)cc1 | -2.8%
O=C(CN1CCCCC1)NC(=O)N/N=C\c1ccco1 | -0.15%
O=C(c1cccs1)c1ccc2ccccc2c1C(=O)O | 58.5%
CC1(C)OCC(C2OC3OC(C)(C)OC3C2OP(=O)(N2CC2)N2CC2)O1 (stereo not given) | -70.8%
COC(=O)C1CCC(=O)N1CN(C(C)=O)c1ccccc1 (stereo not given) | -5.8%
O=C1C2=Cc3ccccc3OC2(O)Oc2ccc(O)cc21 (stereo not given) | -38.6%
O=S(=O)(Cc1ccccc1)C(I)c1ccccc1 (stereo not given) | 60.7%
O=c1[nH]c2cc(Cl)ccc2c2cc(Cl)ccc12 | -0.3%
CCOC(=O)C(CN)c1ccccc1 (stereo not given) | -1.25%
O=[N+]([O-])c1c(Nc2ccccc2)ncnc1Nc1ccccc1 | -10.6%
COC(C)C(NC(=O)C1CCCN1C)C1OC(SCCOC(=O)c2ccccc2O)C(O)C(O)C1O (stereo not given) | 3.45%
CCCCOC(=O)NC(=O)c1cn(CCCOC(=O)CCCCCCCCC(=O)OCCCn2cc(C(=O)NC(=O)OCCCC)c(=O)[nH]c2=O)c(=O)[nH]c1=O | -5.85%
O=[N+]([O-])c1ccc(NN=C2CCCCCC2)c([N+](=O)[O-])c1 | 7.45%
CN(C)c1ccc(/C=C/C=C(/C#N)c2ccccc2)cc1 | 24.3%
O=C(NCCN1CCCC1)Nc1ccccc1Cl | 34.1%

Test: NCI Yeast Anticancer Drug Screen. Data for the mlh1 rad18 strain (AID 175)
Conditions: S. cerevisiae mlh1 rad18 strain growth inhibition; at 50.0 µM; hits give high values
Summary of the method: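 Vehicle-treated cultures served as the reference for growth inhibition in a yeast strain carrying DNA damage repair alterations exposed to each compound.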

Structure (SMILES) | growth inhibition
CN(C)CCC(=O)Cc1ccccc1 | 0.95%
O=S(=O)(O)c1cccc2cccc(Nc3ccccc3)c12 | 25.4%
O=C(CC1Sc2ccccc2NC1=O)Nc1cc(Cl)ccc1Cl (stereo not given) | -1.45%
Nc1ccc(N=Nc2ccncc2)c2ccccc12 | 19.7%
Cc1ccc2occ(/C=N/NC(N)=S)c(=O)c2c1 | 0.8%
CC1=CC(C)S(=O)(=O)C1 (stereo not given) | -16.7%
O=S(=O)(O)c1ccc2c(N=Nc3cccc4ccccc34)c(O)c(S(=O)(=O)O)cc2c1 | 23.1%
C/C(C#N)=C1/Nc2ccccc2NC1=O | 4.55%
OC(CCN1CCC2CCC(C2)C1)(c1ccccc1)c1ccc(Cl)cc1 (stereo not given) | -17.2%
c1ccc2c(c1)CCc1cc3cc4c(nc3nc1-2)-c1ccccc1CC4 | -15.2%
COc1ccc(C2C(=O)C(Cl)N2Nc2nc(C)cc(=O)[nH]2)cc1OC (stereo not given) | -15.8%
O=C(OC(c1ccccc1)c1ccccc1)c1ccccc1C(=O)c1ccccc1 | -36.1%
NCS(=O)(=O)O | -26.1%
COc1ccc2nc(NCCNCCO)cc(NCCNCCO)c2c1 | 11.3%
COc1cc(C(c2c(O)c3ccccc3oc2=O)N2CCCC2)cc(OC)c1OC (stereo not given) | 2.7%
CCCCCCCCCCCCOc1ccc2ccccc2c1 | -8.15%
CSC12CC3C(=O)C=C[C@@H](O)[C@@H]3N1C(=O)C1(SC)CC3C(=O)C=C[C@@H](O)[C@@H]3N1C2=O (stereo not given in full) | 65.2%
CC(=O)/C=C/N(C)c1ccc(O)cc1 | -26.2%
CCNC(=O)c1cc2ccccc2cc1O | 6.55%
Cc1ccc(S(=O)(=O)OCC2CCC(COS(=O)(=O)c3ccc(C)cc3)O2)cc1 (stereo not given) | -6.9%

Structure (SMILES) | growth inhibition
O=C1CC(CC(=O)c2ccc(Br)cc2)C(=O)/C1=C(/O)c1ccc(Br)cc1 (stereo not given) | 48.8%
OC1(Cl)c2cccc3cccc(c23)C1(O)Cl (stereo not given) | -14.1%
O=C(NC1C2CC3CC(C2)CC1C3)c1cc(/C=C/c2ccccc2)[nH]c(=S)n1 (stereo not given) | 14.3%
Nc1nc2c(c(=O)[nH]1)CN(c1ccc(S(N)(=O)=O)cc1)CN2 | -12.3%
COc1cc(OC)cc(C(=O)NN)c1 | -18.6%
COc1ccc(C2=C(c3ccccc3)C(C)(C)Oc3ccc4ccccc4c32)cc1 | -7.3%
O=C(CN1CCCCC1)NC(=O)N/N=C\c1ccco1 | 13.8%
O=C(c1cccs1)c1ccc2ccccc2c1C(=O)O | 4.7%
CC1(C)OCC(C2OC3OC(C)(C)OC3C2OP(=O)(N2CC2)N2CC2)O1 (stereo not given) | -73.4%
COC(=O)C1CCC(=O)N1CN(C(C)=O)c1ccccc1 (stereo not given) | -30.6%
O=C1C2=Cc3ccccc3OC2(O)Oc2ccc(O)cc21 (stereo not given) | -33.5%
O=S(=O)(Cc1ccccc1)C(I)c1ccccc1 (stereo not given) | 73% (active)
O=c1[nH]c2cc(Cl)ccc2c2cc(Cl)ccc12 | 52.2%
CCOC(=O)C(CN)c1ccccc1 (stereo not given) | 3.6%
O=[N+]([O-])c1c(Nc2ccccc2)ncnc1Nc1ccccc1 | 1.05%
COC(C)C(NC(=O)C1CCCN1C)C1OC(SCCOC(=O)c2ccccc2O)C(O)C(O)C1O (stereo not given) | 31.6%
CCCCOC(=O)NC(=O)c1cn(CCCOC(=O)CCCCCCCCC(=O)OCCCn2cc(C(=O)NC(=O)OCCCC)c(=O)[nH]c2=O)c(=O)[nH]c1=O | -35.9%
O=[N+]([O-])c1ccc(NN=C2CCCCCC2)c([N+](=O)[O-])c1 | -0.45%
CN(C)c1ccc(/C=C/C=C(/C#N)c2ccccc2)cc1 | 2.65%
O=C(NCCN1CCCC1)Nc1ccccc1Cl | 0.15%
